# Where two headings read alike, the source gives them in different places.
# Tests used:
# CDK6 = tested on: CDK6; design: species or system human, MV4-11 + K-562 + COLO205 + SK-N-BE2 + OVCAR-8; settings: read-out: apparent Kd; compound concentrations: 100 nM and 1000 nM (sheet 'Samples'), CATDS: 0.35534490355550902; n = 1
# EGFR = tested on: EGFR; design: species or system human, MV4-11 + K-562 + COLO205 + SK-N-BE2 + OVCAR-8; settings: read-out: apparent Kd; compound concentrations: 100 nM and 1000 nM (sheet 'Samples'), CATDS: 0.84328926118449798; n = 1
# CDKL5 = tested on: CDKL5; design: species or system human, MV4-11 + K-562 + COLO205 + SK-N-BE2 + OVCAR-8; settings: read-out: apparent Kd, n = 1
# MTHFD1 = tested on: MTHFD1; design: species or system human, MV4-11 + K-562 + COLO205 + SK-N-BE2 + OVCAR-8; settings: read-out: apparent Kd; compound concentrations:100 nM and 1000 nM (sheet 'Samples'); n = 1
# PLK1 = tested on: PLK1; design: species or system human, MV4-11 + K-562 + COLO205 + SK-N-BE2 + OVCAR-8; settings: read-out: apparent Kd; compound concentrations: 100 nM and 1000 nM (sheet 'Samples'), CATDS: 0.37737970121019898; n = 1
# CDK7 = tested on: CDK7; design: species or system human, MV4-11 + K-562 + COLO205 + SK-N-BE2 + OVCAR-8; settings: read-out: apparent Kd, compound concentrations: 100 nM and 1000 nM (sheet 'Samples'), n = 1
# ERCC2 = tested on: ERCC2; design: species or system human, MV4-11 + K-562 + COLO205 + SK-N-BE2 + OVCAR-8; settings: read-out: apparent Kd, compound concentrations: 100 nM and 1000 nM (sheet 'Samples'), n = 1
# FER = tested on: FER; design: species or system human, MV4-11 + K-562 + COLO205 + SK-N-BE2 + OVCAR-8; settings: read-out: apparent Kd, compound concentrations: 100 nM and 1000 nM (sheet 'Samples'), n = 1
# GAK = tested on: GAK; design: species or system human, MV4-11 + K-562 + COLO205 + SK-N-BE2 + OVCAR-8; settings: read-out: apparent Kd, compound concentrations: 100 nM and 1000 nM (sheet 'Samples'), n = 1
# PIK3CA = tested on: PIK3CA; design: species or system human, MV4-11 + K-562 + COLO205 + SK-N-BE2 + OVCAR-8; settings: read-out: apparent Kd; compound concentrations: 100 nM and 1000 nM (sheet 'Samples'), CATDS: 0.31694320747902399; n = 1
# TNK1 = tested on: TNK1; design: species or system human, MV4-11 + K-562 + COLO205 + SK-N-BE2 + OVCAR-8; settings: read-out: apparent Kd, compound concentrations: 100 nM and 1000 nM (sheet 'Samples'), n = 1
# TNK2 = tested on: TNK2; design: species or system human, MV4-11 + K-562 + COLO205 + SK-N-BE2 + OVCAR-8; settings: read-out: apparent Kd, compound concentrations: 100 nM and 1000 nM (sheet 'Samples'), n = 1
# EPHA4 = tested on: EPHA4; design: species or system human, MV4-11 + K-562 + COLO205 + SK-N-BE2 + OVCAR-8; settings: read-out: apparent Kd; compound concentrations: 100 nM and 1000 nM (sheet 'Samples'), CATDS: 4.9130602297819598E-2; n = 1
# EPHA5 = tested on: EPHA5; design: species or system human, MV4-11 + K-562 + COLO205 + SK-N-BE2 + OVCAR-8; settings: read-out: apparent Kd; compound concentrations: 100 nM and 1000 nM (sheet 'Samples'), CATDS: 4.6938657100171297E-2; n = 1
# EPHB2 = tested on: EPHB2; design: species or system human, MV4-11 + K-562 + COLO205 + SK-N-BE2 + OVCAR-8; settings: read-out: apparent Kd; compound concentrations: 100 nM and 1000 nM (sheet 'Samples'), CATDS: 5.6373238091853198E-2; n = 1
# EPHB4 = tested on: EPHB4; design: species or system human, MV4-11 + K-562 + COLO205 + SK-N-BE2 + OVCAR-8; settings: read-out: apparent Kd; compound concentrations: 100 nM and 1000 nM (sheet 'Samples'), CATDS: 6.1848145802902502E-2; n = 1
# GSK3A = tested on: GSK3A; design: species or system human, MV4-11 + K-562 + COLO205 + SK-N-BE2 + OVCAR-8; settings: read-out: apparent Kd, compound concentrations: 100 nM and 1000 nM (sheet 'Samples'), n = 1
# PIK3CB = tested on: PIK3CB; design: species or system human, MV4-11 + K-562 + COLO205 + SK-N-BE2 + OVCAR-8; settings: read-out: apparent Kd; compound concentrations: 100 nM and 1000 nM (sheet 'Samples'), CATDS: 5.9648096714639699E-2; n = 1
# PRKAA1 = tested on: PRKAA1; design: species or system human, MV4-11 + K-562 + COLO205 + SK-N-BE2 + OVCAR-8; settings: read-out: apparent Kd; compound concentrations: 100 nM and 1000 nM (sheet 'Samples'), CATDS: 4.9195025679132399E-2; n = 1
# PRKAG2 = tested on: PRKAG2; design: species or system human, MV4-11 + K-562 + COLO205 + SK-N-BE2 + OVCAR-8; settings: read-out: apparent Kd; compound concentrations: 100 nM and 1000 nM (sheet 'Samples'), CATDS: 5.0151658649726198E-2; n = 1
# PTK2B = tested on: PTK2B; design: species or system human, MV4-11 + K-562 + COLO205 + SK-N-BE2 + OVCAR-8; settings: read-out: apparent Kd; compound concentrations: 100 nM and 1000 nM (sheet 'Samples'), CATDS: 5.5106996532726202E-2; n = 1
# PTK2 = tested on: PTK2; design: species or system human, MV4-11 + K-562 + COLO205 + SK-N-BE2 + OVCAR-8; settings: read-out: apparent Kd; compound concentrations: 100 nM and 1000 nM (sheet 'Samples'), CATDS: 5.55941477403585E-2; n = 1
# RPS6KA6 = tested on: RPS6KA6; design: species or system human, MV4-11 + K-562 + COLO205 + SK-N-BE2 + OVCAR-8; settings: read-out: apparent Kd; compound concentrations: 100 nM and 1000 nM (sheet 'Samples'), CATDS: 5.82257386615097E-2; n = 1
# CLK1 = tested on: CLK1; design: species or system human, MV4-11 + K-562 + COLO205 + SK-N-BE2 + OVCAR-8; settings: read-out: apparent Kd; compound concentrations: 100 nM and 1000 nM (sheet 'Samples'), CATDS: 0.119262646968794; n = 1
# CLK4 = tested on: CLK4; design: species or system human, MV4-11 + K-562 + COLO205 + SK-N-BE2 + OVCAR-8; settings: read-out: apparent Kd; compound concentrations: 100 nM and 1000 nM (sheet 'Samples'), CATDS: 0.13099506977266501; n = 1
# ERN2 = tested on: ERN2; design: species or system human, MV4-11 + K-562 + COLO205 + SK-N-BE2 + OVCAR-8; settings: read-out: apparent Kd; compound concentrations: 100 nM and 1000 nM (sheet 'Samples'), CATDS: 0.122228474485695; n = 1
# GSK3B = tested on: GSK3B; design: species or system human, MV4-11 + K-562 + COLO205 + SK-N-BE2 + OVCAR-8; settings: read-out: apparent Kd; compound concentrations: 100 nM and 1000 nM (sheet 'Samples'), CATDS: 0.15136404639572901; n = 1
# PAK4 = tested on: PAK4; design: species or system human, MV4-11 + K-562 + COLO205 + SK-N-BE2 + OVCAR-8; settings: read-out: apparent Kd; compound concentrations: 100 nM and 1000 nM (sheet 'Samples'), CATDS: 0.121686694160256; n = 1
# Q6ZSR9 = Q6ZSR9 (human, UniProt Q6ZSR9); design: species or system MV4-11 + K-562 + COLO205 + SK-N-BE2 + OVCAR-8; settings: read-out: apparent Kd; compound concentrations: 100 nM and 1000 nM (sheet 'Samples'), CATDS: 0.110463614954163; n = 1
# Q6ZSR9, sequence (Q6ZSR9 whole entry, looked up): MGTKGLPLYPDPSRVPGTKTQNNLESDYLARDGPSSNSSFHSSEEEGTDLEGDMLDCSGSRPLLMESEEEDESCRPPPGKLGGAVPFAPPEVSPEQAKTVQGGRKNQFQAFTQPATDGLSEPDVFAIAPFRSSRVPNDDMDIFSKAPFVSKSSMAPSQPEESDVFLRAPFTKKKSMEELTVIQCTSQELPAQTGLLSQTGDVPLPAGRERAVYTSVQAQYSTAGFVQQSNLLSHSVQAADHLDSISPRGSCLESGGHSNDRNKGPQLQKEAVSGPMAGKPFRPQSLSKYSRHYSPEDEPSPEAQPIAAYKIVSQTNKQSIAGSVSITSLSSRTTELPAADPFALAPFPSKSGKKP
smiles,measurement,setting,value
CNC(=O)c1cccc(C#Cc2cncnc2Nc2ccc(OCc3cccc(F)c3)c(Cl)c2)c1 [GW772405X],potency estimated from few doses,CDK6,1780 nM
same,potency estimated from few doses,EGFR,182 nM
COc1cc2ncn(-c3cc(OCc4ccccc4C(F)(F)F)c(C(N)=O)s3)c2cc1OC [GW843682X],potency estimated from few doses,CDKL5; compound concentrations:100 nM and 1000 nM (sheet 'Samples'),2330 nM
same,potency estimated from few doses,MTHFD1,1710 nM
same,potency estimated from few doses,PLK1,1400 nM
Nc1c(C(=O)c2cccc(C(O)CO)c2)cnn1-c1ccc(F)cc1 (stereo not shown) [RO3200567-000],potency estimated from few doses,CDK7; CATDS: 0.117624966951351,1730 nM
same,potency estimated from few doses,ERCC2; CATDS: 0.117960560736162,1710 nM
same,potency estimated from few doses,FER; CATDS: 0.13650868273140601,1200 nM
same,potency estimated from few doses,GAK; CATDS: 0.12538076296612899,1460 nM
same,potency estimated from few doses,PIK3CA,285 nM
same,potency estimated from few doses,TNK1; CATDS: 0.145879794624587,1040 nM
same,potency estimated from few doses,TNK2; CATDS: 0.149039092060825,993 nM
COc1ccc(Nc2nccc(N3CCC(NC(=O)C(C)c4ccc(Cl)cc4)C3)n2)cc1 (stereo not shown) [GSK1379735A],potency estimated from few doses,CDK7; CATDS: 6.6688716966174802E-2,733 nM
same,potency estimated from few doses,EPHA4,1410 nM
same,potency estimated from few doses,EPHA5,1600 nM
same,potency estimated from few doses,EPHB2,1020 nM
same,potency estimated from few doses,EPHB4,846 nM
same,potency estimated from few doses,ERCC2; CATDS: 7.18018036860264E-2,641 nM
same,potency estimated from few doses,FER; CATDS: 6.7369227307756602E-2,719 nM
same,potency estimated from few doses,GAK; CATDS: 6.1535147387706803E-2,854 nM
same,potency estimated from few doses,GSK3A; CATDS: 4.87406111355713E-2,1440 nM
same,potency estimated from few doses,PIK3CB,910 nM
same,potency estimated from few doses,PRKAA1,1410 nM
same,potency estimated from few doses,PRKAG2,1340 nM
same,potency estimated from few doses,PTK2B,1080 nM
same,potency estimated from few doses,PTK2,1060 nM
same,potency estimated from few doses,RPS6KA6,956 nM
same,potency estimated from few doses,TNK1; CATDS: 9.1910216493779603E-2,430 nM
same,potency estimated from few doses,TNK2; CATDS: 8.5615413066405396E-2,479 nM
Cn1cc(C2=C(c3cn(C)c4c([N+](=O)[O-])cccc34)C(=O)NC2=O)c2ccccc21 [RO0317452-000],potency estimated from few doses,"CDKL5; compound concentrations: 100 nM and 1000 nM (sheet 'Samples'), CATDS: 0.10582240505262699",2010 nM
same,potency estimated from few doses,CLK1,1520 nM
same,potency estimated from few doses,CLK4,1260 nM
same,potency estimated from few doses,ERN2,1450 nM
same,potency estimated from few doses,GSK3A; CATDS: 0.15449009445540701,933 nM
same,potency estimated from few doses,GSK3B,967 nM
same,potency estimated from few doses,PAK4,1460 nM
same,potency estimated from few doses,Q6ZSR9,1810 nM
